The source made the active and inactive calls.
How the values were obtained:
[1] = tested on: Plasmodium falciparum Sir2 (PF13_0152, Sir2A); assay: Plasmodium falciparum Sir2A binding compounds – biochemical, small-molecule microarray, 635 nm fluorescence, primary screen (AID 1098); conditions: fluorescence 635 nm, higher = more signal;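 also: score merges spot fluorescence intensity with its signal-to-noise ratio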
[2] = probe aDKK1 binding to arrayed compounds – biochemical, biotinylated probe, 635/667 nm fluorescence, primary screen (AID 1099); conditions: small-molecule microarray, higher = more signal;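 also: score merges 667nm spot fluorescence with signal to noise across triplicate slides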
[3] = probe aCHRDL2 binding to arrayed compounds – biochemical, biotinylated probe, 635/667 nm fluorescence, primary screen (AID 1100); conditions: small-molecule microarray, higher = more signal
[4] = change in splice reporter luminescence, either direction, cell-based, HEK293, spliceosome inhibition project, primary screen (AID 1101); conditions: HEK293 splicing luciferase reporter, 24 h, higher = more signal, called active from +8 up or from −8 down;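 also: HEK293 cells carrying a splicing-competent luciferase reporter gene; test concentration not given here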
[5] = target: Fibroblast growth factor 10 (Homo sapiens) (UniProt O15520); assay: compounds binding fibroblast growth factor 10 – biochemical, small-molecule microarray, 635 nm fluorescence, primary screen (AID 1102); conditions: FGF10 binding, fluorescence 635 nm, higher = more signal
Sequence of Fibroblast growth factor 10 (Homo sapiens) (O15520 whole entry, looked up): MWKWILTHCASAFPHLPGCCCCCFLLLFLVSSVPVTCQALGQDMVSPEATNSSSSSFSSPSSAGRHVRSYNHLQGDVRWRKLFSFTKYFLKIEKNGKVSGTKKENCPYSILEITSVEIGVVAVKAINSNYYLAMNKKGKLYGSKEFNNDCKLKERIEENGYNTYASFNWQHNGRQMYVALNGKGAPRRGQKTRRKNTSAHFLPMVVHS

[6] = tested on: glycogen synthase kinase-3 (GSK3A per assay name; protocol says GSK3B); assay: compounds binding glycogen synthase kinase-3 – biochemical, small-molecule microarray, 635 nm fluorescence, GSK3A, primary screen (AID 1103); conditions: fluorescence 635 nm, higher = more signal; also: the record names both GSK3A and GSK3B
[7] = target: Epidermal growth factor receptor (Homo sapiens) (UniProt P00533); assay: compounds binding epidermal growth factor receptor – biochemical, small-molecule microarray, 635 nm fluorescence, primary screen (AID 1104); conditions: EGFR binding, higher = more signal;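 also: score merges 667 nm emission intensity with spot signal to noise over triplicate slides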
Sequence of Epidermal growth factor receptor (Homo sapiens) (P00533 whole entry, looked up): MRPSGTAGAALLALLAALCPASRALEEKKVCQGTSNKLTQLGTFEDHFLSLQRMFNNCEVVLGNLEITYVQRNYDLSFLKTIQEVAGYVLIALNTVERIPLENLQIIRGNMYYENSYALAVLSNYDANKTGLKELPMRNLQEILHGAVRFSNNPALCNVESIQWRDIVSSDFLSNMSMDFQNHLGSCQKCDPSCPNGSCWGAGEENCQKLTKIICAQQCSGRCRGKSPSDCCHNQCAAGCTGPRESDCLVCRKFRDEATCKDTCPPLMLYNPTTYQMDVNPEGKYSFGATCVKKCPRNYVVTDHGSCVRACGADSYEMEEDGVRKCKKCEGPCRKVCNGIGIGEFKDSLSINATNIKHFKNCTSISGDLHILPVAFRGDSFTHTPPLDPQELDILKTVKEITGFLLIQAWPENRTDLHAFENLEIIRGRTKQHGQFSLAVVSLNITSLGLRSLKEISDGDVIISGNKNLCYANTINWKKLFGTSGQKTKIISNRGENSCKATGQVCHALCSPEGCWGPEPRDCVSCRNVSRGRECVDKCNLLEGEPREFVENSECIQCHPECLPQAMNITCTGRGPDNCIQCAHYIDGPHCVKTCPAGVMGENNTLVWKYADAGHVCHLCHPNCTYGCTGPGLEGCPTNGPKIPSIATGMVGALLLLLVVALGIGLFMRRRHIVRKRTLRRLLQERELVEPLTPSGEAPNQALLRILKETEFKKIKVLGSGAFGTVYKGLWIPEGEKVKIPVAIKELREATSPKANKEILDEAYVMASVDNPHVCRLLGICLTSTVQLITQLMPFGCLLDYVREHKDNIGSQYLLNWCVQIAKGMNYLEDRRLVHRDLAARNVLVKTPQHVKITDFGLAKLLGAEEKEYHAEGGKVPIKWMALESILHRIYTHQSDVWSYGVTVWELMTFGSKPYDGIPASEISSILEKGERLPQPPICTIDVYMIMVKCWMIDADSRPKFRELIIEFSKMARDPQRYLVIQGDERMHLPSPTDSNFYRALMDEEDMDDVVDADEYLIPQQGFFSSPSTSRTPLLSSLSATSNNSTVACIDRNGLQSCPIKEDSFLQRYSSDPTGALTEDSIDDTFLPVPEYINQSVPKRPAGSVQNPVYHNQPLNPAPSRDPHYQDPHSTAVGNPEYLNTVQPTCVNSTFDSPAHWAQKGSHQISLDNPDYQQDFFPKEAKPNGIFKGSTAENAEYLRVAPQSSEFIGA

[8] = target: Follistatin-related protein 3 (Homo sapiens) (UniProt O95633); assay: compounds binding follistatin-related protein 3 – biochemical, small-molecule microarray, 635 nm fluorescence, primary screen (AID 1105); conditions: FSTL3 binding, higher = more signal;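 also: score merges emission near 667 nm and signal to noise per printed spot across three slides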
Sequence of Follistatin-related protein 3 (Homo sapiens) (O95633 whole entry, looked up): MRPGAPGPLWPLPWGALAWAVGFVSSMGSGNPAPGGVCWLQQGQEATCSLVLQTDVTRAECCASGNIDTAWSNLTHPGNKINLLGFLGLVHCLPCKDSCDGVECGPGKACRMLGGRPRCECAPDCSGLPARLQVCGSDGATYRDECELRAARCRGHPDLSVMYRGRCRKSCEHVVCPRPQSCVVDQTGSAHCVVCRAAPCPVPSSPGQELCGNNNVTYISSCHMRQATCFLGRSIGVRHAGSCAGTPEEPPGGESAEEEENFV

[9] = target: Dickkopf-related protein 1 (Homo sapiens) (UniProt O94907); assay: small molecules binding DKK1 protein – biochemical, small-molecule microarray, 635 nm fluorescence scan, primary screen (AID 1106); conditions: higher = more signal;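 also: score merges emission near 667 nm with signal to noise over three replicate slides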
Sequence of Dickkopf-related protein 1 (Homo sapiens) (O94907 whole entry, looked up): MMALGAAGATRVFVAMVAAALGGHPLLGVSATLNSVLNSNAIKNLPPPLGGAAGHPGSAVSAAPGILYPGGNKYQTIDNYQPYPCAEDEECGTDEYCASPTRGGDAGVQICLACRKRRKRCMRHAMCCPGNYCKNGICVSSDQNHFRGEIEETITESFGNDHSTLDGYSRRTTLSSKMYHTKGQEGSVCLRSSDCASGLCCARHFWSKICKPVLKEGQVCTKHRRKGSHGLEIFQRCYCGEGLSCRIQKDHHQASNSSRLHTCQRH

[10] = tested on: Inhibin beta A chain (activin A); assay: small molecules binding activin A – biochemical, small-molecule microarray, 635 nm fluorescence scan, primary screen (AID 1107); conditions: INHBA, higher = more signal;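 also: mouse activin A protein probed at 4.33 µg/mL on printed slides; score merges bound-protein fluorescence near 667 nm with spot signal-to-noise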
[11] = tested on: Human papillomavirus type 1a protein E7 (residues 44-93); assay: small molecules binding HPV E7 44-93 – biochemical, small-molecule microarray, residues 44-93, 635 nm fluorescence, primary screen (AID 1108); conditions: fluorescence 635 nm, higher = more signal;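 also: E7 fragment applied at 1 µg/mL in TBST for 1 h at 4 C; score combines spot fluorescence with its signal to noise ratio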
[12] = hepatitis C replication reporter changes, two-sided – Huh7 cells, luciferase reporter, HCV replication inhibitor project, primary screen (AID 1109); conditions: Huh7 HCV replicon luciferase reporter, 48 h; higher = more signal;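 also: huh7 hepatoma cells harbouring a luciferase neomycin HCV replicon reporter; luciferase luminescence as measure of HCV replicon replication; test concentration not given here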
[13] = target: Left-right determination factor 2 (Homo sapiens) (UniProt O00292); assay: small molecules binding LEFTY2 protein – biochemical, small-molecule microarray, 635 nm fluorescence scan, primary screen (AID 1110); conditions: higher = more signal
Sequence of Left-right determination factor 2 (Homo sapiens) (O00292 whole entry, looked up): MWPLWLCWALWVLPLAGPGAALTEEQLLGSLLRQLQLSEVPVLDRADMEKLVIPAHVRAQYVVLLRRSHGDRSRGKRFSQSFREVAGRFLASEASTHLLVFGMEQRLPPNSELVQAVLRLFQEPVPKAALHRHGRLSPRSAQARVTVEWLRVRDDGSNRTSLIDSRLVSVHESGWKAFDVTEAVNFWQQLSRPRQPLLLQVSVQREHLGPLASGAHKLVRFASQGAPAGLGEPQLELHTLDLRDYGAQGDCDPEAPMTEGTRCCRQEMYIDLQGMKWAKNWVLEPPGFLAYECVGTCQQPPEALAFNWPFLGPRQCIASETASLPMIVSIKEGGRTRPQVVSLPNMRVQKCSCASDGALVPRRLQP

[14] = target: Calmodulin-1 (Homo sapiens) (UniProt P0DP23); assay: small molecules binding calmodulin-1 with EGTA – biochemical, small-molecule microarray, Cy5-labelled CALM1, profiling panel (AID 1111); conditions: Cy5-CALM1 binding fluorescence, higher = more signal;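 also: labelled calmodulin applied in Tris saline Tween buffer holding calcium plus EGTA and DTT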
[15] = target: Calmodulin-1 (Homo sapiens) (UniProt P0DP23); assay: small molecules binding Ca-loaded calmodulin-1 – biochemical, small-molecule microarray, Cy5-labelled CALM1, plus calcium, artefact control for SMM control-protein annotation, profiling panel (AID 1112); conditions: Cy5-CALM1 binding fluorescence, higher = more signal;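 also: score merges spot fluorescence with signal to noise from triplicate slides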
[16] = probe aWnt5a binding to arrayed compounds – biochemical, biotinylated probe, 635/667 nm fluorescence, primary screen (AID 1113); conditions: small-molecule microarray, higher = more signal;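 also: score merges 667 nm fluorescence intensity with signal-to-noise per printed feature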
[17] = probe aShh binding to arrayed compounds – biochemical, biotinylated probe, 635/667 nm fluorescence, primary screen (AID 1114); conditions: small-molecule microarray, higher = more signal;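 also: probe is biotin-labelled aShh protein from a stem cell growth factor screen; measures binding of labelled protein to compounds printed on the slide; score merges feature fluorescence at 667 nm with signal-to-noise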
[18] = probe aNog binding to arrayed compounds – biochemical, biotinylated probe, 635/667 nm fluorescence, primary screen (AID 1115); conditions: small-molecule microarray, higher = more signal;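 also: probe is biotinylated aNog protein used at 0.15 µg/mL for 1 h at 4 C; z-score combines 667 nm fluorescence of each spot with its signal to noise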
[19] = target: Torsin-1A-interacting protein 1 (Homo sapiens) (UniProt Q5JTV8); assay: compound microarray binding of lysate hLAP1 – cell lysate, small-molecule microarray, COS7 lysate, 635/667 nm fluorescence, primary screen (AID 1116); conditions: 635 nm fluorescence, higher = more signal
Sequence of Torsin-1A-interacting protein 1 (Homo sapiens) (Q5JTV8 whole entry, looked up): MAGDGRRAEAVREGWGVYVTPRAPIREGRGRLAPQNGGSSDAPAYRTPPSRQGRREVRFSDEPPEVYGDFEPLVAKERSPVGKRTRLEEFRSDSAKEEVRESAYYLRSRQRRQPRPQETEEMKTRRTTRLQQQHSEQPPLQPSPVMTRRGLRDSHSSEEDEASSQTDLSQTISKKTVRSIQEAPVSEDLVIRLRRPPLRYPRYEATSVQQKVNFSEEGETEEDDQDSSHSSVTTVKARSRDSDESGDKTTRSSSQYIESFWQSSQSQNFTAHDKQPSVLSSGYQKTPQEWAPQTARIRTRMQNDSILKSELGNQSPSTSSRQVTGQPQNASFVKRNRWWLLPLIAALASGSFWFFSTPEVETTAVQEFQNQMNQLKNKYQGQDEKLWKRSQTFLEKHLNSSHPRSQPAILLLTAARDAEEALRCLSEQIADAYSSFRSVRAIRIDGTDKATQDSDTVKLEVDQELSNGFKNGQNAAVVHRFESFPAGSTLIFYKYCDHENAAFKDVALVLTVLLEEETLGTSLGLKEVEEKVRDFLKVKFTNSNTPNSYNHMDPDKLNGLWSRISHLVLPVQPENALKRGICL

[20] = target: Alpha-bungarotoxin (Bungarus multicinctus) (UniProt P60615); assay: compounds binding labelled alpha-BTX control protein – biochemical, small-molecule microarray, Alexa647 label, 635/667 nm fluorescence, artefact control for SMM control protein annotation, profiling panel (AID 1117); conditions: alpha-BTX-A647 binding fluorescence, higher = more signal
Sequence of Alpha-bungarotoxin (Bungarus multicinctus) (P60615 whole entry, looked up): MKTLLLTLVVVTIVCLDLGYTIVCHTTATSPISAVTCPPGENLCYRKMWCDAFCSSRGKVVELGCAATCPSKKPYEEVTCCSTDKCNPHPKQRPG

SMILES	composite z-score [1]	composite z-score [2]	composite z-score [3]	z-score [4]	composite z-score [5]	composite z-score [6]	composite z-score [7]	composite z-score [8]	composite z-score [9]	composite z-score [10]	composite z-score [11]	z-score [12]	composite z-score [13]	composite z-score [14]	composite z-score [15]	composite z-score [16]	composite z-score [17]	composite z-score [18]	composite z-score [19]	composite z-score [20]
CO[C@H]1COC(=O)[C@@H](Cc2ccccc2)NC(=O)[C@@H](C)COC(=O)CC=C[C@@H]1C	0.318	-0.63	-1.46	0.105 (inactive)	0.42	-0.0524	0.954	0.439	0.913	1.31	-0.661	0.413	0.831	-2.36	-2.14	-0.133	-0.124	-0.234	-0.0159	-0.39
O=C1NC(=O)C2C1C=CC(C(O)C=Cc1ccc([N+](=O)[O-])cc1)N2Nc1ccccn1 (stereo not given)	1.1	0.141	0.239	1.5 (inactive)	0.267	-0.0039	1.07	0.479	0.697	1.32	-0.581	0.807	0.909	-0.438	-0.544	-0.14	0.265	-0.142	1.45	0.224
COCCCNC(=O)[C@@]1(Sc2ccc(C)cc2)CC(=O)N(Cc2cc(C(F)(F)F)cc(C(F)(F)F)c2)[C@@H]1c1ccc(CO)cc1I	1.84	0.46	1.19	-1.26 (inactive)	-0.511	-1.14	-1.34	-1.58	-1.79	0.142	-0.975	-1.22	-1.28	-0.0999	1.14	-0.147	0.267	0.942	0.339	-0.489
O=C(NCc1ccccc1)[C@@]1(Cc2ccccc2)COC(c2ccc(OCCCO)cc2)=N1	0.838	0.599	1.06	-0.13 (inactive)	0.117	0.0562	-0.705	-0.641	-0.715	0.578	1.4	-3.29	-0.702	0.588	0.687	-0.128	-0.0337	0.597	1.57	1.71
[N-]=[N+]=NCc1ccccc1C[C@@]1(C(=O)N2CCOCC2)N=C(c2ccc(OCCCO)cc2)O[C@@H]1c1ccccc1N=[N+]=[N-]	1.45	1.41	1.31	-0.531 (inactive)	1.42	0.683	-0.11	0.436	-0.433	1.32	0.425	-1.14	-0.139	2.15	1.13	0.208	0.412	1.64	1.74	2.84
Cc1ccc(S(=O)(=O)c2cc3oc2CC[C@@H](CO)NC(=O)N(C)Cc2cn(nn2)C[C@H](Cc2ccccc2)NC3=O)cc1	1.36	-0.122	-0.0291	-0.0233 (inactive)	-0.0287	0.164	-0.497	-0.233	-0.266	-0.171	-0.398	-0.376	-0.587	0.212	0.175	-0.1	0.483	0.402	0.781	0.513
CCOC(=O)C1=CC[C@@H](c2ccccc2)N(S(=O)(=O)c2ccc(C)cc2)[C@H]1C	1.09	0.821	0.567	-0.993 (inactive)	1.4	0.312	1.02	1.38	0.635	0.258	1.47	-2.88	0.902	0.764	0.665	0.101	-0.214	0.787	0.682	1.74
CC(=O)NCCCC[C@@H]1NC(=O)[C@@H]2C[C@H](C(=O)NCCCCCNC(=O)CS)[C@H](c3ccc(O)cc3)N2C1=O	1.45	-0.384	0.292	-1.88 (inactive)	-0.282	-0.631	-0.817	-0.781	0.527	0.247	0.364	1.22	-0.293	-0.592	0.503	-0.221	0.0284	-0.0315	0.0502	-0.46
[N-]=[N+]=NCc1ccccc1C[C@]1(C(=O)N2CCCCC2)N=C(c2ccc(OCCCO)cc2)O[C@H]1c1ccccc1CN=[N+]=[N-]	0.751	0.518	0.885	0.324 (inactive)	0.924	0.65	-0.107	0.556	-0.531	0.212	1.41	-2.73	-0.406	1.67	0.855	0.0375	0.503	1.25	1.95	1.11
C=C[C@H](OC)[C@@H](OC(=O)Nc1ccc(SC)cc1)c1ccc(OC)c(O)c1	0.0729	-0.276	0.241	-1.84 (inactive)	-0.337	-0.392	-0.915	-1.4	-0.559	-0.778	0.318	0.899	-0.784	-0.414	0.319	-0.176	-0.0626	-0.15	0.324	-0.508
O=C(NCc1ccccc1)c1ccc(Br)cc1[N+](=O)[O-]	0.333	-0.261	-0.47	0.628 (inactive)	0.39	0.215	0.425	0.494	0.346	0.31	-0.0303	-0.3	0.61	0.216	0.321	-0.0462	-0.141	-0.318	0.0817	1.29

— PubChem BioAssay
